Results as given in PubChem BioAssay (EPA / NIEHS).
Several values for one entry are separate records, joined by “and”; a condition that tells them apart may be missing. Equal values may be shown once. Results filed as inconclusive are left out. A structure can be active in one record and inactive in another. Activity calls are given as the source filed them. The calls were made as follows, unless noted: active = hit-call score of the fitted dose curve at least 0.9, where 1 is the maximum; inactive = score below 0.9.

Assays:
[1] = CCTE_Mundy_HCI_Cortical_Synap_Neur_Matur_SynapseCount: CCTE's Synaptogenesis and Neurite Maturation Assay in rat cortical cells for Synapse Count, Mundy Lab (AID 2284218)
How it was run: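 Primary rat cortical culture; AraC DIV 5 to arrest glia; compound + media change DIV 7; terminated DIV 12. PFA/Hoechst fix, anti-MAP2 + anti-synaptophysin immunostain; HCI synapse count/neuron; DMSO = baseline.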

[2] = CCTE_Mundy_HCI_hN2_NOG_NeuriteCount: CCTE's Neurite Outgrowth Assay in human hN2 cells for Neurite Count, Mundy Lab (AID 2284219; active = hit-call score of the fitted dose curve at least 0.9, where 1 is the maximum)
How it was run: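 In this morphology assay, hNP1-derived neurons received test chemical 2 h post-plating and were fixed two days later in warm paraformaldehyde/sucrose containing Hoechst 33342. Neurites, labelled by rabbit anti-βIII-tubulin (1:800) and Alexa Fluor-488 (1:500), were counted automatically.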

[3] = CCTE_Mundy_HCI_Cortical_Synap_Neur_Matur_CellBodySpotCount: CCTE's Synaptogenesis and Neurite Maturation Assay in rat cortical cells for Cell Body Spot Count, Mundy Lab (AID 2284223)
How it was run: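 Read-out: cell body-associated synaptophysin puncta per neuron, imaged after MAP2, synaptophysin and Hoechst staining. Rat cortical cells, AraC DIV 5, chemical dosing DIV 7, fixation DIV 12. Activity fitted in positive direction relative to DMSO baseline.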

[4] = CCTE_Mundy_HCI_hNP1_Pro_ResponderAvgInten: CCTE's Proliferation Assay in human neuroprogenitor cells, Mundy Lab (AID 2284224; active = hit-call score of the fitted dose curve at least 0.9, where 1 is the maximum;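 also: human neural progenitor cells hNP1 derived from WA09 embryonic stem cells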)
How it was run: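 Human neuroprogenitors (hNP1, WA09 lineage) receive test chemical after 40 to 44 hours of attachment. A four-hour BrdU pulse begins twenty hours later, followed by fixation and high content imaging; signal is referenced to DMSO controls.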

[5] = TAMU_HCS_1.5hr_SingleDonor1434_Cytotoxicity: Cytotoxicity Assessment using High-content Screening (HCS) Fluorescent Imaging for the Texas A&M University (TAMU) 1.5-hr Human Induced Pluripotent Stem Cell (iPSC)-derived Cardiotoxicity Assay (AID 2284234; active = hit-call score of the fitted dose curve at least 0.9, where 1 is the maximum)
How it was run: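 Human iPSC-derived cardiomyocytes dosed at 0.2, 1, 10, 100 uM final (0.5% DMSO) for 90 min at 37 C. Hoechst 33342-stained nuclei counted by 10x high-content imaging; POD is EC10, a 10% drop in total cell count versus DMSO.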

[6] = TAMU_PeakParms_SingleDonor1434_QT: Texas A&M University (TAMU) 1.5-hr Human Induced Pluripotent Stem Cell (iPSC)-derived Cardiomyocytes Calcium (Ca+2) Flux Assay for Cardiotoxicity: QT (decay-rise ratio) (AID 2284235; active = hit-call score of the fitted dose curve at least 0.9, where 1 is the maximum)
How it was run: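 iPSC-derived cardiomyocytes (single donor 1434) dosed at 0.2, 1, 10, 100 uM final in 0.5% DMSO, 90 min at 37C. Ca2+ flux fluorescence decay/rise ratio; EC05 (5% increase versus DMSO) as POD, excluding beat-arrest and severe-notch data.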

[7] = CCTE_Mundy_HCI_Cortical_NOG_NeuronCount: CCTE's Neurite Outgrowth Assay in rat cortical cells for Neuron Count, Mundy Lab (AID 2284236; active = hit-call score of the fitted dose curve at least 0.9, where 1 is the maximum;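 also: neurons counted by imaging betaIII-tubulin and Hoechst stained cortical cells; cells exposed to compound for about 48 hours before fixation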)
How it was run: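 Read-out: neuron number by high-content imaging of betaIII-tubulin (Alexa Fluor-488) and Hoechst-labelled rat primary cortical cells.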

[8] = CCTE_Mundy_HCI_hNP1_Casp3_7: CCTE's Caspase-Glo 3/7 Assay in human neuroprogenitor cells for Apoptosis, Mundy Lab (AID 2284240)
How it was run: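 Neuroepithelial-lineage stem cells from WA09 embryonic cells were treated with chemicals after 40–44 h of culture. Twenty-four hours later, caspase-3/7 activation was detected luminescently after a 30 min room-temperature reagent step, with DMSO as baseline.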

[9] = BSK_BT_PBMCCytotoxicity: PBMC Cytotoxicity Assessment in the BioMAP Diversity Plus: BT Assay (AID 2284225); settings: primary human B cells with PBMC;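 also: PBMC viability measured by Alamar Blue dye reduction fluorescence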
How it was run: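 PBMC (75,000/well) pretreated with compound 1 h, then activated with SEB and TSST-1 (20 ng/mL each final), incubated 90 h; Alamar Blue added 6 h, fluorescence read at 546/580 nm. Fitted relative to DMSO.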

[10] = read-out: Secreted IgG (sIgG), gene 3500; experiment: BSK_BT_sIgG: BioMAP Diversity Plus: BT Assay for Secreted IgG (sIgG) Biomarker Activity (AID 2284226); settings: primary human B cells with PBMC
How it was run: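 Read-out: ELISA for secreted IgG after 24 h of chemical exposure in a B cell plus PBMC co-culture. Values reflect upward-direction fitting against DMSO negative controls.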

[11] = BSK_BT_Bcell_Proliferation: Viability Assessment in the BioMAP Diversity Plus: BT Assay for B cell Proliferation (AID 2284227); settings: primary human B cells with PBMC
How it was run: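 Human B cell/PBMC co-culture; test chemical added; 72 h; TCA fix (10%), 0.1% SRB stain, A560 for total protein as a proliferation read-out; positive-direction fit vs DMSO baseline.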

[12] = read-out: Interleukin 6 (IL6), IL6 (gene 3569); experiment: BSK_BT_xIL6: BioMAP Diversity Plus: BT Assay for Interleukin 6 (IL6) Biomarker Activity (AID 2284228); settings: primary human B cells with PBMC
How it was run: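 Readout: secreted IL-6 via Luminex xMAP multiplex, 24 h post-dosing. System: primary human B cells co-cultured with PBMC. Signal change scored relative to DMSO vehicle, positive fitting direction.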

[13] = read-out: Tumor necrosis factor (Homo sapiens) (UniProt P01375); experiment: BSK_BT_xTNFa: BioMAP Diversity Plus: BT Assay for Tumor necrosis factor alpha (TNF-alpha) Biomarker Activity (AID 2284230); settings: primary human B cells with PBMC
How it was run: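 Read-out: Luminex xMAP quantitation of secreted TNF-alpha from a B cell/PBMC co-culture 24 h after compound addition. Signal analysed relative to DMSO vehicle, positive fitting direction.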

[14] = read-out: Vascular cell adhesion molecule 1 (VCAM1), VCAM1 (gene 7412); experiment: BSK_MyoF_VCAM1: BioMAP Diversity Plus: MyoF Assay for Vascular cell adhesion molecule 1 (VCAM1) Biomarker Activity (AID 2284231); settings: primary human lung fibroblasts
How it was run: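 MyoF system, lung fibroblasts; 24 h post-dose; VCAM-1 by ELISA; gain-of-signal fit vs DMSO baseline.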

[15] = read-out: Collagen I, COL1A1 (gene 1277); experiment: BSK_MyoF_CollagenI: BioMAP Diversity Plus: MyoF Assay for Collagen I Biomarker Activity (AID 2284238); settings: primary human lung fibroblasts
How it was run: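 ELISA readout of Collagen I after 24 h chemical treatment of primary human lung fibroblast cultures; gain of signal scored relative to DMSO vehicle baseline.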

[16] = read-out: Collagen III, COL3A1 (gene 1281); experiment: BSK_MyoF_CollagenIII: BioMAP Diversity Plus: MyoF Assay for Collagen III Biomarker Activity (AID 2284239); settings: primary human lung fibroblasts
How it was run: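 Lung fibroblast culture; 24 h compound exposure; collagen III by ELISA; gain-of-signal fit vs DMSO baseline.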

[17] = read-out: Interleukin 17A (IL17A), IL17A (gene 3605); experiment: BSK_BT_xIL17A: BioMAP Diversity Plus: BT Assay for Interleukin 17A (IL17A) Biomarker Activity (AID 2284229); settings: primary human B cells with PBMC
How it was run: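 Luminex xMAP readout of secreted IL-17A; human B cell + PBMC co-culture; 24 h post-dose; positive-direction fit vs DMSO negative control.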

[18] = CCTE_Mundy_HCI_Cortical_Synap_Neur_Matur_NeuriteCount: CCTE's Synaptogenesis and Neurite Maturation Assay in rat cortical cells for Neurite Count, Mundy Lab (AID 2284222);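 also: exposure from day 7 to day 12 in vitro with readout at day 12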
How it was run: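 Rat cortical neurons, 96-well; AraC DIV 5; chemical + media change DIV 7; end DIV 12. Fix PFA/Hoechst, anti-MAP2 + anti-synaptophysin IF. HCI neurite count vs DMSO baseline.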

[19] = UKN2_HCS_IMR90_cell_viability: Viability Assessment in the University of Konstanz (UKN) Leist Lab Neural Crest Cell Migration Assay in human induced IMR90 Pluripotent Stem Cells (UKN2) (AID 2284233);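 also: viability of neural crest cells differentiated from IMR90 iPSC measured by calcein-AM fluorescence imaging; cells exposed to compound for 24 h after a 24 h migration phase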
How it was run: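 iPSC-derived (IMR90) neural crest cells seeded around silicone stoppers on PLO/laminin/fibronectin; after 24 h migration in N2-S with EGF/FGF, chemical added for 24 h. Calcein-AM/Hoechst stained 30 min, high-content imaged; bidirectional fit versus DMSO.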

[20] = CCTE_Mundy_HCI_Cortical_NOG_BPCount: CCTE's Neurite Outgrowth Assay in rat cortical cells for Branch Point Count, Mundy Lab (AID 2284237)
How it was run: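 Measured 50.33 h after dosing, this morphology endpoint uses rat primary cortical cultures labelled for betaIII-tubulin. Branch points are quantified by high-content imaging, with DMSO as negative control and baseline.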

Measured: AC50

Tumor necrosis factor (Homo sapiens), sequence (P01375 whole entry, looked up): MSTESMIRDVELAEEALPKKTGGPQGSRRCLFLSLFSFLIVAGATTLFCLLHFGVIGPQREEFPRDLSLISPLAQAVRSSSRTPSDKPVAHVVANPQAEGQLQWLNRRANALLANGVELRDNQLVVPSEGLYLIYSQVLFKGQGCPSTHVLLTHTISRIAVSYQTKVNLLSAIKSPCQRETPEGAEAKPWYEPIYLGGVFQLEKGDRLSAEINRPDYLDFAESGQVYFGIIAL

OC[C@@H](O)[C@@H](O)[C@H](O)[C@@H](O)CO
inactive: [1] | [2] | [3] | [4] | [5] | [6] | [7] | [8]

N=C(N)C(F)(F)C(F)(F)C(F)(F)C(F)(F)C(F)(F)C(F)(F)C(F)(F)F
active: [9] 44.7 µM | [10] 44.4 µM | [11] 45.4 µM | [12] 46 µM | [13] 45.5 µM
inactive: [4] | [9] | [10] | [11] | [12] | [13] | [14] | [15] | [16] | [8]

CCO[Si](CCC(F)(F)C(F)(F)C(F)(F)C(F)(F)C(F)(F)C(F)(F)F)(OCC)OCC
inactive: [9] | [10] | [11] | [12] | [17] | [13] | [14] | [15] | [16]

O=C(O)C(F)(F)C(F)(F)C(F)(F)C(F)(F)C(F)(F)C(F)(F)C(F)(F)C(F)(F)C(F)(F)C(F)(F)C(F)(F)C(F)(F)C(F)(F)F
inactive: [9] | [10] | [11] | [12] | [17] | [13] | [14] | [15] | [16]

O=C(O)C(F)(F)C(F)(F)OC(F)(F)F
inactive: [4] | [9] | [10] | [11] | [12] | [13] | [14] | [15] | [16] | [8]

CO[Si](OC)(c1ccccc1)c1ccccc1
inactive: [9] | [10] | [11] | [12] | [17] | [13]
active: [14] 32.8 µM | [15] 31.6 µM | [16] 31.6 µM

FC(F)(F)C(F)(F)CNCC(F)(F)C(F)(F)F
inactive: [9] | [10] | [11] | [12] | [17] | [13] | [14] | [15] | [16]

CC(C)(C)C(=O)CC(=O)C(F)(F)C(F)(F)C(F)(F)F
inactive: [4] | [9] | [10] | [11] | [12] | [13] | [14] | [15] | [16] | [8]

O=C(O)C(F)(F)C(F)(F)C(F)(F)C(F)(F)C(F)(F)C(F)(F)C(F)(F)C(F)(F)C(F)(F)C(F)(F)C(F)(F)C(F)(F)F
inactive: [9] | [10] | [11] | [12] | [17] | [13] | [14] | [16]
active: [15] 24.5 µM and 18.6 µM

C=CC(=O)OCC(F)(F)C(F)(F)C(F)(F)C(F)(F)C(F)(F)C(F)(F)C(F)(F)F
active: [9] 14 µM | [13] 44.7 µM
inactive: [9] | [10] | [11] | [12] | [13] | [14] | [15] | [16]

FC(F)(F)C(F)(F)C(F)(F)C(F)(F)C(F)(F)C(F)(F)C(F)(F)C(F)(F)F
inactive: [4] | [9] | [10] | [11] | [12] | [13] | [14] | [15] | [16] | [8]

Nc1ccc([N+](=O)[O-])cc1O
inactive: [9] | [10] | [11] | [12] | [17] | [13] | [14] | [15] | [16]

C=C(C)C(=O)OCC(F)(F)C(F)(F)C(F)(F)F
inactive: [4] | [9] | [10] | [11] | [12] | [13] | [14] | [15] | [16] | [8]
active: [11] 2.27 µM

O=C(O)C(F)(OC(F)(F)C(F)(OC(F)(F)C(F)(F)C(F)(F)F)C(F)(F)F)C(F)(F)F (centres undefined)
inactive: [9] | [10] | [11] | [12] | [17] | [13] | [14] | [15] | [16]

CC(CCl)OP(=O)(OC(C)CCl)OC(C)CCl (centres undefined)
inactive: [1] | [18] | [3] | [4] | [9] | [10] | [11] | [12] | [17] | [13] | [14] | [19] | [7] | [20] | [15] | [16] | [8]

Cc1ccc(S(=O)(=O)OCC(F)(F)C(F)(F)C(F)(F)C(F)(F)C(F)(F)C(F)F)cc1
active: [10] 41.7 µM
inactive: [9] | [10] | [11] | [12] | [17] | [13] | [14] | [15] | [16]
